PostGolgi ctrl = yeast control strain growth, post-Golgi counter-screen | efflux-deficient yeast background strain, growth absorbance A615, 16 h | inhibition, % at 10 µM | 5% of 98,000 active
CYP2C19 act = activators of human cytochrome P450 2C19. activation factor at 5 µM. AID 1025. P33261. recombinant CYP2C19, luciferin-H EGE luminescence; stronger effect = higher value; 0 = fully inhibited enzyme, 1 = untreated enzyme. 96,000 tested, under 10 active;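 active = activation factor of at least 2 at 5 µM in the primary screen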;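 also: 0 = wells with 2.5 mM tranylcypromine and 1 = vehicle-only wells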
CYP2C9 activ = CYP2C9 (human) activation | 1.4% of 96,000 active | recombinant CYP2C9, luciferin-H conversion, luminescence; stronger effect = higher value; factor 1 = untreated enzyme, 0 = blocked | AID 1024 | activation factor at 5 µM | P11712;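 active = activation factor of 2 or more for CYP2C9 at a 5 µM dose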;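 also: 0 = sulfaphenazole-blocked wells and 1 = vehicle-only wells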
Target sequence (P11712 whole entry, looked up): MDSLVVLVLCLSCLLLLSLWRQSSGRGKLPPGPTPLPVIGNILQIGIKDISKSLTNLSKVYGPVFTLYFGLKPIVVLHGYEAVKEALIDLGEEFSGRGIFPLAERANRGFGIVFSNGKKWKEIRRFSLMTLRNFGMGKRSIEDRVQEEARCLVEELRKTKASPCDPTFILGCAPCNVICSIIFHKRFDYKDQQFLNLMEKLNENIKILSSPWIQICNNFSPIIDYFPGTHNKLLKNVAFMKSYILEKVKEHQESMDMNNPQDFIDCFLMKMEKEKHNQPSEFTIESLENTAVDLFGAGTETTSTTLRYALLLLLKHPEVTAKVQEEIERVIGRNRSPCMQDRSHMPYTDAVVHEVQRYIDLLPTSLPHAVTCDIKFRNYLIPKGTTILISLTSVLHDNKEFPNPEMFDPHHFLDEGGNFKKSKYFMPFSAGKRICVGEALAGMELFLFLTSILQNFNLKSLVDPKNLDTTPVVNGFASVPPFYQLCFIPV
CYP2C19 inh = blocks human cytochrome P450 2C19 | 21% of 96,000 active | P33261 | CYP2C19 Supersomes, luciferin-H EGE luminescence, 30 min | AID 778 | inhibition, % at 5 µM;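 active = CYP2C19 inhibition above a set limit at 5 µM in the primary screen, cut at about 50% in these data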;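 also: plate controls were negative control wells for no effect and 2.5 mM tranylcypromine positive control for full effect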
PostGolgi yeast = growth inhibition of a yeast mutant, post-Golgi transport screen; post-Golgi transport phenotypic cell assay; inhibition, % at 10 µM; 0.9% of 98,000 active; AID 739;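 also: yeast cells grown in 1536-well plates; yeast grown about 18 h at 30C before absorbance read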
CYP2C9 inh = blocks human cytochrome P450 2C9; P11712; CYP2C9 Supersomes, luciferin-H conversion, luminescence; inhibition, % at 5 µM; 20% of 96,000 active; AID 777;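 active = blocking of liver enzyme CYP2C9 beyond about 50% at 5 µM, limit read from the data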
The depositor's hits bear a star; · = no result given. This is a sample that favours compounds with a hit; in the whole collection about 32% have one here. Rule as the data show it, unless noted: active = inhibition above about 30%; inactive = the rest.

SMILES	PostGolgi ctrl	CYP2C19 act	CYP2C9 activ	CYP2C19 inh	PostGolgi yeast	CYP2C9 inh
O=C1CC(N2CCC(n3c(=O)[nH]c4ccccc43)CC2)C(=O)N1c1ccc(F)cc1 (stereo not drawn)	-1.3	1	1.1	-1.6	-0.8	-7.2
COc1ccccc1/C=C1/C(=N/O)C2CCN1CC2	9.6	0.1	1	91.2*	2.0	-4.6
CC1(C)COC(Nc2ccc(Cl)cc2)=N1	6.9	0.6	1	39.3	0.0	0.2
O=C(Cn1ncc2c3ccccc3n(Cc3ccc(F)cc3)c2c1=O)N1CCC2(CC1)OCCO2	12.9	·	·	·	3.2	·
COc1ccccc1CC1/C(=N/O)C2CCN1CC2 (stereo not drawn)	8.9	0.8	0.9	18.2	24.2	9.3
O=C(Cc1ccccc1)OC(COCc1ccccc1)CN1CCOCC1 (stereo not drawn)	7.3	0.3	0.6	72.7*	-6.9	44.5
CCN1CCN(C(=O)COc2cc(=O)n(CC)c3ccccc23)CC1	8.2	1	1.4	3.7	7.5	-43.4
Fc1ccc(CCNCc2ccccc2Cl)cc1	6.4	0	0.9	96.0*	-2.5	9.8
O=C1CC(N2CC=C(c3ccccc3)CC2)C(=O)N1c1ccc(F)cc1 (stereo not drawn)	13.3	0.9	0.4	8.3	2.0	61.8*
O=C(C1CCCN(S(=O)(=O)c2cccc3nsnc23)C1)N1CCC2(CC1)OCCO2 (stereo not drawn)	-2.4	0.7	0.7	25.4	-10.4	26.8
Cc1nc2ccccc2c(=O)n1-c1ccccn1	-3.4	0.9	0.9	12.8	12.4	8.9
COC(=O)CC1=C(C(=O)OC)C2(C(=O)Nc3c(C)cccc32)C(C#N)=C(N)O1 (stereo not drawn)	6.4	1.1	1	-5.5	-10.8	1.0
COc1ccc(CCNCc2ccc(OC)c(OC)c2OC)cc1	-5.0	0.4	0.9	62.5*	2.6	8.3
FC(F)(F)c1ccc2c(c1)ncn2C1CCN(Cc2nnnn2C2CCCCC2)CC1	9.2	0.1	0.3	88.5*	-1.6	69.3*
COc1ccccc1OCC(=O)Nc1ccc(Cl)cc1C(=O)c1ccccc1	40.3*	0.8	0.8	16.2	-2.4	15.6
CCCCn1c(O)c(C(C)=NCC2CCCO2)c(=O)[nH]c1=O (stereo not drawn)	11.7	0.8	0.8	20.5	7.7	22.6
NC1CCCCC1N=Cc1c(O)n(Cc2ccc(F)cc2)c(=O)[nH]c1=O (stereo not drawn)	10.4	0.9	0.2	12.3	19.8	76.1*
CCCCN1C(=O)NC(=O)C2(Cc3c(nc4c(C)cccn4c3=O)N3CCc4ccccc4C32)C1=O (stereo not drawn)	39.4*	0.2	0.1	76.9*	1.0	88.8*
CN(C)C(=O)Oc1ccc(Cl)c2ccccc12	21.0	0.3	2.1*	73.0*	8.2	-106.1
COc1ccc(CCNCc2ccncc2)cc1	1.4	0.1	0.3	90.3*	5.5	71.8*
O=C(COc1ccc(Cl)cc1Cl)N1CCN(C/C=C/c2ccccc2)CC1	66.0*	0.6	0.4	43.4	104.0*	55.8*
Oc1ccc(C2NCc3ccccc3-n3cccc32)cc1Cl (stereo not drawn)	3.5	0	0.1	98.2*	-15.5	88.9*
CCS(=O)(=O)N1CCCC(C(=O)N2CCC3(CC2)OCCO3)C1 (stereo not drawn)	8.7	0.4	0.9	58.0*	-3.2	14.8
O=C(c1cc(-c2ccc(Cl)cc2)n(-c2ccc(Cl)cc2Cl)n1)N1CCOCC1	33.4*	0.7	0.6	33.6	6.1	35.6
CC(C)NC(=O)Cn1cc(C(=O)c2ccccc2F)c2ccccc21	6.1	0.5	0.7	50.4*	-2.9	25.2
SMILES	PostGolgi ctrl	CYP2C19 act	CYP2C9 activ	CYP2C19 inh	PostGolgi yeast	CYP2C9 inh
CC(Cc1ccccc1)[n+]1cc(/N=C(\[O-])N(C)C)on1 (stereo not drawn)	7.2	1	0.8	-2.6	-1.0	20.4
CC(C)N1CCC2(CC1)NC(CO)(CO)CO2	14.5	1	1.1	3.8	1.9	-9.6
CC(=NCc1ccco1)c1c(O)n(Cc2ccccc2)c(=O)[nH]c1=O	22.0	0.8	0.7	20.7	11.1	28.6
CCCCN1C(=O)NC(=O)C2(Cc3c(nc4ccccn4c3=O)N3CCc4ccccc4C32)C1=O (stereo not drawn)	22.0	0.8	0.7	24.7	-5.0	28.4
c1cc2n(c1)-c1c(ccc3c1OCO3)CNC2c1ccc2c(c1)OCO2 (stereo not drawn)	11.4	0	0.2	98.7*	-7.3	76.8*
N[C@@H](Cc1c[nH]c2ccccc12)c1nnc(SCc2ccccc2F)o1	4.7	0.7	0.6	31.5	17.3	37.6
CC(C)n1nnnc1CN1CCN(C)CC1	2.4	0.9	1.1	6.9	1.6	-8.9
CC(=O)C1C2c3ccccc3OC1(C)N=c1s/c(=C/c3cn(C)nc3C)c(=O)n12 (stereo not drawn)	9.4	0.8	0.8	20.2	0.2	22.7
OC1(c2ccccc2F)CC2CCC(C1)N2CCN1CCOCC1 (stereo not drawn)	-6.1	1.1	1.1	-7.8	14.4	-9.4
OCCN(CC#CC(O)(c1ccccc1)C1CCCC1)CCO (stereo not drawn)	-3.9	0.7	1.1	31.0	-4.2	-6.2
CCC(=NCCCN(CC)CC)c1c(O)n(C2CCCCC2)c(=O)[nH]c1=O	6.9	0.4	0.9	56.3*	-9.8	7.8
CCCCc1nc2ccccc2c(=O)n1-c1ccc(O)cc1	-0.6	·	·	·	1.0	·
Fc1ccc2c(c1)nnn2C1CCN(Cc2nnnn2CCc2ccccc2)CC1	-8.2	0.2	0.1	78.4*	4.0	94.8*
CCC(=NCc1cccnc1)c1c(O)n(C2CCCCC2)c(=O)[nH]c1=O	14.2	0	0.2	98.0*	12.8	83.3*
COc1ccc(C2NCc3ccc4c(c3-n3cccc32)OCO4)cc1O (stereo not drawn)	6.1	0.3	1.1	68.1*	-4.0	-6.0
O=c1c2ccccc2nc(-c2ccccc2)n1-n1cccc1	2.4	0.5	0.4	53.1*	6.1	56.9*
COc1ccc(-n2c(O)c(C(C)=NCCN3CCNCC3)c(=O)[nH]c2=O)cc1	0.6	1.1	1.1	-9.9	9.5	-8.4
CCOP(=O)(OCC)C(NC(=O)c1ccc(Cl)cc1)=C(Cl)Cl	-2.5	0.4	1	63.9*	-4.0	1.1
CSc1ccc(CNC2CN3CCC2CC3)cc1 (stereo not drawn)	4.2	1	1	-0.1	-1.2	-2.4
COc1ccc(-c2cc(C(F)(F)F)n3nc(C(=O)N4CCC5(CC4)OCCO5)cc3n2)cc1OC	8.9	0.9	0.9	13.3	17.5	11.2
c1ccc(C2CC3CC(c4ccco4)N2O3)cc1 (stereo not drawn)	25.6	0.8	1	20.3	13.3	-4.8
CCC(=O)c1c(O)n(C2CCCCCC2)c(=O)[nH]c1=O	1.2	0.8	0.8	17.8	6.8	19.5

Compound activity: PubChem BioAssay, several laboratories
